Screening data from PubChem BioAssay.
These entries were drawn from the full list.
aSyn 5UTR act = Activators via SNCA 5'UTR binding, MLPCN | alpha-synuclein 5'UTR reporter, activators screen | actives 7.1% (n = 300,000) | activity score, % (tested at 7.5 µM), hits read low; in the data active means activity score below about -60%
* marks the source's active call; other numbers are inactive results.

SMILES | aSyn 5UTR act
N#CC1=C(N)N2C(=C(C#N)C1c1cccc(Br)c1)Nc1ccccc12 (stereo not drawn) | 59.6
Cc1cccn2c(=O)c(C(=O)NC3CCCCC3)c(O)nc12 | -66.5*
Fc1ccc(-n2nnc(-c3cccnc3)n2)cc1 | -89.2*
CCc1nnc(NC(=O)c2ccc3c(c2)C(=O)N(C(C)(C)C)C3=O)s1 | -145.0*
COc1c(Cl)cc(C(=O)NN)cc1Cl | 98.7
Cc1ccc(C(=O)NC2CCC(C)CC2)s1 (stereo not drawn) | -91.7*
COc1ccccc1NC(NC(=O)c1ccco1)C(=O)c1ccccc1 (stereo not drawn) | -85.1*
CN(C)c1ccc(C(=O)OCc2ccccc2)cc1 | -74.5*
CCOc1ccc(NC(=O)C(c2ccccn2)N(C(=O)CCl)c2ccc(OC)cc2)cc1 (stereo not drawn) | -161.0*
COc1ccccc1NC(=S)N/N=C/c1cccc(C)c1 | -66.4*
Cc1ccc(CNC(=O)Nc2ccccc2)c(C)c1 | -153.4*
COc1ccc(NC(=O)Cn2nnc(-c3ccccc3NC(=O)c3cccs3)n2)cc1 | -168.6*
COc1ccc(/C=C2\SC(=O)N(CCCC(=O)Nc3ccc(C(=O)O)cc3)C2=O)cc1OC | 73.4
O=C(NCCC1=CCCCC1)C(=O)c1c[nH]c2ccccc12 | -81.5*
Cc1ccc(-n2nc(C)c3c2OC(N)=C(C#N)C3c2cccs2)cc1 (stereo not drawn) | -90.6*
Cc1occc1C(=O)Nc1ccc2ccccc2c1 | -128.5*
C/C(=N\NC(=O)COc1ccc(C(C)(C)C)cc1)c1cc2ccccc2o1 | -109.3*
CN(C)/C=C1\N=C(c2ccc(Cl)cc2Cl)OC1=O | -149.1*
COc1ccc(N2Cc3ccccc3/C2=N\C(=O)Nc2ccccc2)cc1 | -64.4*
Cc1ccccc1-c1nc(-c2ccc(NC(=O)c3ccc(Br)o3)cc2)no1 | -199.1*
CC(=O)/C(N=Nc1ccc2c(c1)OCO2)=C(\C)O | -244.8*
CCCc1c(C(=O)N/N=C/c2ccc(OC)c(OCc3ccccc3)c2)nnn1-c1nonc1N | -95.0*
O=C(Nc1nc2c(F)cccc2s1)c1ccc([N+](=O)[O-])o1 | -95.4*
O=C(CCCCl)Nc1nc(-c2ccc3c(c2)OCCO3)cs1 | -116.9*
Cc1ccc2c(c1)sc[n+]2Cc1ccccc1 | -256.3*
SMILES | aSyn 5UTR act
Cc1ccccc1CN1CCN(c2nc3ccccc3s2)CC1 | -146.4*
O=C(CSCC(=O)Nc1ccccc1)N/N=C/c1c(O)ccc2ccccc12 | 76.3
O=C(C[n+]1ccc(C(=O)N/N=C/c2ccc(OCc3ccccc3)cc2)cc1)c1ccccc1 | -137.8*
CN(C)C(CNC(=O)c1ccc(C2SCCS2)cc1)c1ccccc1 (stereo not drawn) | -99.5*
COc1ccc2c(c1)-c1nc(NC(=O)c3cccs3)sc1CC2 | -122.3*
COc1ccc(NC2CC(=O)N(C(C)C)C2=O)cc1 (stereo not drawn) | -150.2*
Cc1cc(-c2nnco2)c(C)n1-c1ccccc1 | -101.2*
COc1ccccc1Nc1nc(Cl)c(C=O)s1 | -103.6*
CCN(CC)CCNC(=O)c1cc2c(=O)n(CC)c3ccccc3c2s1 | -124.6*
COc1ccc2cc(C(=O)c3ccccc3)c(=O)oc2c1 | -151.2*
O=c1[nH]cnc2sc(-c3ccccc3)cc12 | -85.5*
Cc1csc2ncc(C(=O)Nc3ccc4c(c3)OCCO4)c(=O)n12 | -169.2*
CC(NC(=O)CCc1nnc(-c2ccc(-c3ccccc3)cc2)o1)c1nccs1 (stereo not drawn) | 89.4
O=C(/C=C/c1ccccc1)OCc1cncs1 | -102.8*
Cn1cc(CNC(=O)c2ccc3nc(Cc4ccccc4F)oc3c2)cn1 | -84.1*
Cc1ccccc1CSCC(=O)Nc1ccccc1F | -79.5*
COc1ccc(C(=O)NC(=S)NNC(=O)c2cnccn2)cc1OC | 90.5
COc1ccc2nc(SCC(=O)C(C)(C)C)[nH]c2c1 | -133.9*
O=C1CC(c2ccccc2)=NN1c1nc(-c2ccccc2)cs1 | -150.1*
CCOc1cccc(-c2nc3cc(C)ccc3o2)c1 | -152.8*
CCn1c(SCc2ccc(OC)cc2)nnc1-c1ccncc1 | -106.3*
Nc1c(C(=O)c2ccc(Br)cc2)oc2ccccc12 | -173.7*
O=C(/C=C/c1ccc(O)c(O)c1)c1ccccc1O | -293.4*
COCCOC(=O)c1[nH]c2c(c1C)C(=O)CC(c1ccccc1)C2 (stereo not drawn) | 77.7
CC1=NC(=O)C(N=Nc2ccccc2)N1c1ccccc1 (stereo not drawn) | -109.4*
SMILES | aSyn 5UTR act
Oc1ccc(C=Nc2ccccc2-c2nc3ccccc3[nH]2)c(O)c1 | -124.7*
NC1=C(Br)C(=O)c2ccccc2C1=O | 65.4
CC1CCN(c2ccc(NC(=O)c3ccc(Br)o3)cc2)CC1 | -143.7*
c1ccc(N2CCN(c3cnc4ccccc4n3)CC2)cc1 | -76.9*
COc1ccc(NC(=S)Nc2cc(C)ccn2)c(OC)c1 | -243.3*
COc1ccc(-n2c(-c3ccc(Br)cc3)c[n+]3c2CCc2ccccc2-3)cc1 | -91.0*
COc1ccc(SC[C@H](CC(C)C)N2CCN(C)CCC2=O)cc1 | -86.2*
COc1ccc(/C=C/C(=O)Nc2cccc(S(=O)(=O)NC3=NCCCCC3)c2)cc1 | -67.4*
COc1c(O)ccc(/C=N/NC(=O)c2ccc3c(c2)OCCO3)c1[N+](=O)[O-] | -110.4*
Cc1ccc(C2Nc3ccc4ccccc4c3C3=C2C(=O)CC(C)(C)C3)o1 (stereo not drawn) | -73.4*
CCN1CCN(C(=O)c2cc3c(s2)-c2c(C)cccc2OC3)CC1 | -141.1*
COc1ccc(-c2csc(-c3ccccc3)n2)c(OC)c1 | -202.0*
CCOC(=O)c1c(C)oc2c1c(C(c1ccccc1)N1CCOCC1)c(O)c1ccccc12 (stereo not drawn) | -205.4*
Cc1nn(-c2ccc(N3CCCCC3)nn2)c(C)c1CCC(=O)Nc1cc(F)ccc1F | -65.3*
CCN(CC)c1ccc(NC(=S)NC(=O)c2cccs2)cc1 | -156.1*
CCOC(=O)c1ccc(N/C=C2/CCCC(C)C2=O)cc1 (stereo not drawn) | -152.8*
c1ccc(-c2noc(C34CC5CC(CC(C5)C3)C4)n2)nc1 | -209.1*
CC/C(=N\Nc1nncc2ccccc12)c1ccc(F)cc1 | -189.9*
O=C(Nc1cccc(-c2cn3ccccc3n2)c1)c1cnccn1 | -87.3*
O=c1c2ccccc2nnn1CSc1ccc2c(c1)OCCO2 | -144.9*
O=C(C[n+]1cc(-c2ccc(F)cc2)n2c1CCC2)Nc1nc(-c2ccccc2)cs1 | -89.1*
Nc1ccccc1Nc1cc(-c2ccccc2)[nH]n1 | -170.7*
O=C(CCCc1ccccc1)c1ccc2c(c1)OCCO2 | 86.2
COc1ccc(-c2nnc(SCC(=O)N3CCCC3)o2)cc1 | -107.3*
OC1CCCN(CC(O)COc2ccc(-c3ccccc3)cc2)C1 (stereo not drawn) | -73.7*
SMILES | aSyn 5UTR act
Cc1n[nH]c(=S)n1/N=C/c1ccc(OCc2ccc(Cl)cc2)cc1 | -98.6*
CCOc1cccc2sc(N(CCCN(C)C)C(=O)c3ccc(S(=O)(=O)N(CC)Cc4ccccc4)cc3)nc12 | 70.8
CC1(C)CCC(=O)N2CC[C@H]3C[C@H](OC(=O)Nc4ccc5c(c4)OCO5)C[C@@H]1[C@H]32 | -105.1*
O=C1C(Nc2ccc(O)cc2)=C/C(=N/S(=O)(=O)c2cccs2)c2ccccc21 | 113.8
CCc1ccc(NC(=O)c2ccc3ncsc3c2)cc1 | -155.2*
COc1ccccc1NC1=C(Cl)C(=O)N(c2ccccc2)C1=O | -70.3*
COc1ccc(S(=O)(=O)n2ccc(-c3ccc4c(c3)CCC(C)(C)O4)n2)cc1 | -103.4*
COc1ccccc1C1C=C(c2ccccc2)Nc2nnnn21 (stereo not drawn) | -84.0*
O=C1C(C=NCc2cccnc2)=C(O)c2ccccc21 | -186.1*
Cc1ccc(CC(=O)O/N=C(\N)c2ccccn2)cc1 | -88.5*
CCN1CCN(C(=O)/C=C/c2c(F)cccc2Cl)CC1 | -90.0*
Cc1ccc(NC(=O)CSc2nccn2Cc2ccco2)cc1 | -85.5*
Cc1occc1C(=O)N=Nc1c(O)n(C)c2ccccc12 | -246.8*
